Here are results for 34 molecules from PubChem BioAssay AID1645852 (National Center for Advancing Translational Sciences (NCATS), 2021).

The structures appear in SMILES notation. About 160 (13%) of roughly 1,200 compounds were called active. Roughly 31% stayed inconclusive and do not appear here. The call rests on the fitted dose curve; in most records, active means well fitted inhibition curve with a large enough effect; inconclusive means small, poorly fitted or top-dose-only effect; inactive means no such curve, though single readings can be large or run the other way. Only a sample is shown.
On the % scale 0 is the no-effect control and ±100 the full control effect; potency means the concentration at half of the fitted maximal effect.

Inositol hexakisphosphate kinase 1 (Homo sapiens), sequence (Q92551 whole entry, looked up): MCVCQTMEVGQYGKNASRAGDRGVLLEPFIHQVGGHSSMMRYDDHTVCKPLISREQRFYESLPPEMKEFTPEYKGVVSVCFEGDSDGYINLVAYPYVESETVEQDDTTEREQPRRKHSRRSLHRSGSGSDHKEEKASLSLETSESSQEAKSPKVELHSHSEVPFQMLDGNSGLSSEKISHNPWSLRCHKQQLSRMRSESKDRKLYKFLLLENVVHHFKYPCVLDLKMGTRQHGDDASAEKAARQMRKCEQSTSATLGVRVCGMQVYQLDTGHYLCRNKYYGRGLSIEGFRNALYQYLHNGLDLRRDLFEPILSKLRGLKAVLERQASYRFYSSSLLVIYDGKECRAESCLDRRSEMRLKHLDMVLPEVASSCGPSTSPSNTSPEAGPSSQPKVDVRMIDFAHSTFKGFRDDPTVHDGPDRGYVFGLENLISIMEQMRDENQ

The assay addresses Inositol hexakisphosphate kinase 1 (Homo sapiens) (UniProt Q92551). The assay is described as follows: Confirmatory qHTS assay for small molecule inhibitors of Inositol hexaphosphate kinase 1 (IP6K1). Further: nearly all actives have a fitted effect of over 65% in size. Particulars: recombinant IP6K1 kinase, ADP-Glo luminescence, 2 h; series mostly up to 49 µM; activity change, negative = inhibition: at the top concentration. An excerpt: Assay Provider: Huijun Wei, M.S., Ph.D. School of Medicine, Johns Hopkins University, Baltimore, MD Inositol hexakisphosphate kinases (IP6Ks) catalyze pyrophosphorylation of inositol hexakisphosphate (IP6) into inositol 5-diphospho-1,2,3,4,6-pentakisphosphate (IP7), which is involved in numerous areas of cell physiology including glucose homeostasis, blood coagulation and neurological development. Inhibition of IP6Ks may be effective for the treatment of Type II diabetes, thrombosis, and psychiatric disorders. We performed a quantitative high throughput screen (qHTS) of 158,410 compounds for IP6K1 inhibitors using ankinase activity ADP-Glo Max assay. […] Medicinal chemistry SAR efforts in three chemical series identified potent IP6K1 inhibitors, which were further validated in an orthogonal LC-MS IP7 analysis.
PROTOCOL TABLE SEQUENCE No. (e.g., 1, 2, 3, etc.); […] (e.g., Cells, Incubation, Reagent, etc.); VALUE and DESCRIPTION. 1. Reagent, 3 uL of 1.3 mM ATP and 130 uM IP6 mixture in assay buffer was dispensed to a white, 1536-well assay plate. 2. Compound, 23 nL of compounds of the top two doses (57.5 uM and 19.1 uM final concentration) of the libraries were dispensed into the mixture using the Kalypsis pintool. 3. Reagent, 1 uL of 2.4 uM IP6K1 was dispensed to the assay plates. 4. Incubation, 2 hr incubation at room temperature. 5. Reagent, 2 uL of ADP-Glo reagent was added to the wells. 6. Incubation, 1 hr incubation at room temperature. 7. Reagent, 4 uL or ADP-Glo substate was added to the wells. 8. Incubation, 45 min incubation at room temperature. 9. Detection, luminescence signal was detected using the ViewLux microplate imager (PerkinElmer).
For the molecule `CCc1ccccc1N1CC(c2nc3ccccc3n2CCCCOc2ccccc2)CC1=O` (centres undefined), the “activity change, negative = inhibition” value is -0.175% (inactive). Same read-out and setting: to `O=c1cc(-c2cccnc2)oc2c(-c3ccccc3O)nccc12` belongs -25.6% (inactive); to `CC1(C)CN(C(=O)c2ccc(-c3cccc4nc(NC(=O)C5CC5)nn34)cc2)C1`, 7.31% (inactive). Still for that read-out and setting: for `CN(C)[C@@H]1C(=O)C(C(N)=O)=C(O)[C@@]2(O)C(=O)C3=C(O)c4c(O)ccc(Cl)c4[C@@H](O)[C@H]3C[C@@H]12` the value was -16.3% (inactive).

With `CCOC(=O)c1ccc(NC(=O)CCS(=O)(=O)c2ccc(C)cc2)cc1`, the “activity change, negative = inhibition” value is -10.6% (inactive). Still for that read-out and setting: to `COc1ccccc1N1CCN(S(=O)(=O)CCNC(=O)COc2ccc(F)cc2)CC1` belongs 0.724% (inactive); to `CCOC(=O)c1ccc(CSc2nnc3cc(C)c4ccccc4n23)cc1`, -13% (inactive); to `CCOc1ncccc1C(=O)N1CCN(Cc2ccccc2)CC(O)C1` (centres undefined), -4.84% (inactive). As to `CCOC(=O)c1cc2c(=O)n3ccccc3nc2n(Cc2ccco2)c1=NC(=O)c1ccc(F)cc1`, the “activity change, negative = inhibition” value was -13% (inactive).

With `Cc1ccncc1C(=O)N1CCC2(CC1)CC(c1ccccc1)C(=O)N2C` (centres undefined), the “activity change, negative = inhibition” value was -13.6% (inactive). Same read-out and setting: to `CC(C)(C)OC(=O)N1CCC(c2c(C(=O)N3CCc4ccccc4C3)cnn2-c2ccc(F)cc2)CC1` belongs 4.4% (inactive); to `C(=C\c1ccccc1)/CN1CCN(c2nccc(-c3cccnc3)n2)CC1`, -13.6% (inactive). In the case of `COc1ccc2ncc3c(-c4ccc(C)c(C)c4)nn(CC(=O)NC4CCCC4)c3c2c1`, the “activity change, negative = inhibition” value is 26.6% (inactive). The same measure, in the same setting: to `CCCS(=O)(=O)c1ncc(Cl)c(C(=O)Nc2scc(-c3ccccc3)c2C(=O)OCC)n1` belongs -6.72% (inactive); to `O=c1c2ccccc2n(Cc2cccc(Cl)c2)c(=O)n1Cc1ccccc1`, -4.11% (inactive); to `COc1ccc(C2Cn3nnc(C(=O)N4CCN(C(=O)c5ccc(C)cc5C)CC4)c3CO2)cc1` (centres undefined), 4.29% (inactive). The same measure, in the same setting: to `O=C(OCCN1CCOCC1)c1cccnc1Nc1cccc(C(F)(F)F)c1` belongs -19.8% (inactive). On the same count and under the same terms, for `CO[C@H]1C=CO[C@@]2(C)Oc3c(C)c(O)c4c(O)c(c(/C=N/N5CCN(C)CC5)c(O)c4c3C2=O)NC(=O)/C(C)=C\C=C[C@H](C)[C@H](O)[C@@H](C)[C@@H](O)[C@@H](C)[C@H](OC(C)=O)[C@@H]1C` the value was -21.3% (inactive). As for `Cc1ccc2c(c1)N(CC(=O)NCCCN1CCCCC1)C(=O)c1cccnc1O2`, the “activity change, negative = inhibition” value is -8.72% (inactive).

In the case of `O=c1ncn(Cc2ccccc2)c2ccc(-c3ccoc3)nc12`, the “activity change, negative = inhibition” value was -9.81% (inactive). Still for that read-out and setting: to `Cc1cc(C)c(/C=C2\C(=O)Nc3ccccc32)[nH]1` belongs -5.46% (inactive). `Cc1ccc(-c2nnc3ccc(-c4ccoc4)nn23)nc1`: the “activity change, negative = inhibition” value was 0.0128% [at 92.2 µM] (inactive). On to `COc1cc(NC(=O)Nc2cccc(CNC(=O)O[C@H]3CCOC3)c2)ccc1-c1cnco1`, for which the Potency was 8.2 µM (active).

On to `Cc1ccc(NC(=O)c2cc(S(=O)(=O)NCCC3=CCCCC3)ccc2F)cc1C`, for which the “activity change, negative = inhibition” value was 4.86% (inactive). The same measure, in the same setting: for `Cc1ccc(CNC(=O)CCc2c(C)nc3c(c(C)nn3-c3ccccc3)c2C)cc1` the value was -6.31% (inactive); for `Cc1ccc(-c2cc(C(=O)Oc3ccccc3Cl)no2)cc1C`, 30.1% (inactive).

On to `Cc1ccc(-c2onc(C)c2C)cc1S(=O)(=O)Nc1ccccn1`, for which the “activity change, negative = inhibition” value is -5.89% (inactive). As to `CCOc1cccc2c1N[C@@H](c1ccc(C(=O)O)cc1)[C@H]1CC=C[C@@H]21`, the Potency was 20.6 µM (active). As to `C#C[C@]1(O)CC[C@H]2[C@@H]3CCC4=C/C(=N/O)CC[C@@H]4[C@H]3CC[C@@]21CC`, the Potency is 1.84 µM (active).

`CCc1ccccc1N1C(=O)CN(S(=O)(=O)CC)CC1(C)C(=O)NC1CCCCC1` (centres undefined): the “activity change, negative = inhibition” value was 22.6% (inactive). On the same count and under the same terms, to `Cc1cccc(C(=O)N2CCC3(CC2)CC(c2ccccc2)CN(C)C3)n1` (centres undefined) belongs -16.6% (inactive); to `CC1=C(C(=O)Nc2ccccc2Cl)C(c2cccs2)n2ncnc2N1` (centres undefined), -29.2% (inactive). The same measure, in the same setting: for `CCOc1ccccc1NC(=O)C1CCCN(S(=O)(=O)c2cn(C)cn2)C1` (centres undefined) the value was -14.5% (inactive); for `COc1c(C)cnc(CN(C)C(=O)C2CC(=O)N(C3CCCC3)C2)c1C` (centres undefined), 0.975% (inactive).
